MCF10A rereplic – A quantitative high throughput screen for small molecules that induce DNA re-replication in MCF 10a normal breast cells; MCF 10A DNA re-replication, Hoechst nuclear intensity, 48 h; Potency, µM (top dose mostly 46.1 µM), inactives show at the highest dose activity, positive = re-replication, most hits filed as activators; 2.9% of 350,000 active; also: potency is read from the fitted curve at half-maximal effect; % of control where 0% means no effect; nearly all actives have a fitted effect of over 50% in size
KB-3-1 cytotox – qHTS assay for MDR1-selective chemotherapeutics: Primary screen using the parental adenocarcinoma cell KB-3-1; 1.4% of 400,000 active; KB-3-1 viability, CellTiter-Glo ATP luminescence, 72 h; Potency, µM (highest dose often 46.1 µM), usual class: cytotoxic; also: potency is read from the fitted curve at half-maximal effect; % is scaled to controls: 0 for no effect and ±100 for the full control effect; nearly all actives have a fitted effect of over 60% in size
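Viability of parental KB-3-1 cells, measured by CellTiter-Glo luminescence, followed a 72 h incubation at 37 °C with pinned compounds in phenol-red-free DMEM containing 10% FBS.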
SW480 rereplic – A quantitative high throughput screen for small molecules that induce DNA re-replication in SW480 colon adenocarcinoma cells; SW480 DNA re-replication, Hoechst DNA content imaging, 48 h; Potency, µM (top dose mostly 46.1 µM), without a hit: at the top dose re-replication activation, hits mostly activators; 1.8% of 340,000 active; AID 624297, 2012; also: potency is read from the fitted curve at half-maximal effect; % of control where 0% means no effect; nearly all actives have a fitted effect of over 55% in size
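Cells (250 per well) received 23 nL compound or DMSO by pin tool and were kept 48 hr at 37 C, 5% CO2. Nuclei were then stained with Hoechst for 40 min and scanned for DNA content.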
IL-1B inflam inh – qHTS for Inhibitors of Inflammasome Signaling: IL-1-beta AlphaLISA Primary Screen; 4.7% of 360,000 active; AID 743279, 2014; activity change, % at 57.5 µM; THP-1 LPS/ATP IL-1B secretion, AlphaLISA, 16 h; stronger effect = lower value; in the data active = activity change below about -50%; inconclusive = mostly about -30% to -49%; also: % is scaled to controls: 0 for no effect and ±100 for the full control effect
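Secreted IL-1B measured by AlphaLISA bead assay after 16 h compound exposure of THP-1 cells; compounds (final up to 57.5 uM) added 1 h before LPS (250 ng/mL) and ATP (1.25 mM) stimulation; lower signal means less secretion.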
KB-V1 cytotox – qHTS assay for MDR1-selective chemotherapeutics: Primary screen using the drug-selected MDR subline cells KB-V1 | 3.4% of 400,000 active | Potency, µM (top dose mostly 46.1 µM), actives largely listed as cytotoxic | KB-V1 MDR cells viability, CellTiter-Glo, 72 h | AID 1347076, 2019; also: potency is read from the fitted curve at half-maximal effect; % is scaled to controls: 0 for no effect and ±100 for the full control effect; nearly all actives have a fitted effect of over 60% in size
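Cytotoxicity toward P-gp-expressing KB-V1 cells was determined as loss of CellTiter-Glo luminescence after 72 h at 37 degrees C. Compounds were tested in quantitative HTS format across a concentration range, with curves fitted to normalized data.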
* = called active by the depositor; i = inactive; ? = inconclusive; · = not tested or not shown; ! = a repeat was not active. A selection: hits, their analogues and other compounds. The true share with any hit is near 9.9%. Unless noted, calls follow the shape of the dose curve; as a rule, active = well fitted curve in the direction sought with a large enough effect; inconclusive = small, poorly fitted or top-dose-only effect, or another doubt; inactive = no such curve, though single readings can be large; an effect the other way counts as inactive or inconclusive.

SMILES	MCF10A rereplic	KB-3-1 cytotox	SW480 rereplic	IL-1B inflam inh	KB-V1 cytotox
O=C(c1cn(-c2ccccc2)nc1-c1cccs1)N1CCOCC1	1%	i	-2%	-5	?
O=C(CNCc1ccccc1Cl)Nc1ccccc1N1CCCCC1	?	i	-2%	21	i
COc1ccc(-n2nnnc2/C=C\Nc2ccccc2C(=O)c2ccccc2)cc1	26%	5.8µM*	10µM*	47	4.6µM*
CN(C)c1ccc(/C=C/C(=O)Nc2cccc([S+](=O)([O-])Nc3ccccc3F)c2)cc1	·	i	·	·	i
Cc1ccc(S(=O)(=O)N2CC3(O)CN(C(=O)OC(C)C)N(C(=O)OC(C)C)CC3(OC(=O)Nc3cccs3)C2)cc1 (stereo unspecified)	·	i	·	-80*	i
CCOc1cc(C(=O)CCC(=O)OCC(=O)NC(=O)NCC(C)C)ccc1O	0%	i	-1%	26	i
O=C(Nc1ccccc1-c1ccccc1)c1ccccc1Br	11%	i	2%	16	?
COc1ccc(/C=N/N2C(=O)CSC2=S)cc1	-5%	i	-2%	4	i
COc1ccccc1NC(=O)CSc1nnc(-c2ccccc2C)o1	·	i	·	·	i
Cc1ccc(-c2nc3sc(CCNC(=O)c4ccc(F)c(F)c4)c(C)n3n2)cc1	·	i	·	·	i
COc1ccc(C(=O)NC(=S)NNC(=O)c2ccccc2O)cc1	23µM*	?	13%	63	?
O=S(=O)(c1cccc2ccccc12)N1CCC2CC1c1cc(Cl)ccc12 (stereo unspecified)	?	i	?	30	i
CC(=O)N1CC(C(=O)Nc2ccc3c(c2)OCO3)Oc2ccccc21 (stereo unspecified)	7%	i	-1%	7	21µM*
CCCCOc1ccc(C(=O)NNC(=O)c2cnccn2)cc1OC	16%	?	?	-73*	i
Cc1cccc(/C=C/c2cccs2)n1	·	2.3µM*	·	·	i
CC(C)N1CCN(c2ccncc2S(=O)(=O)N2CCN(C)CC2)CC1	·	i	·	-23	i
CCOC(=O)Cc1csc(N/N=C/c2cccc([N+](=O)[O-])c2)n1	0%	i	4%	3	i
COc1ccc(-n2nc(C(=O)NCC(=O)NCCC3=CCCCC3)c3ccccc3c2=O)cc1	10%	i	5%	-20	i
CCc1nc2ccccc2n1CCC(=O)O	?	i	2%	8	i
Cc1ccc(SCc2ccc(C(=O)Nc3cccc([N+](=O)[O-])c3)cc2)cc1	4.1µM*	i	8.2µM*	-13	i
O=C1NC(=S)N/C1=C/c1cccc([N+](=O)[O-])c1O	-3%	?	-6%	-4	i
CCCCn1c(N)c(N(CCOC)C(=O)COc2ccc(Cl)cc2)c(=O)[nH]c1=O	1%	i	2%	3	i
COc1ccc(CN2CCN(c3ccc(F)cc3)CC2)c(OC)c1OC	-5%	?	?	9	8.2µM*
O=C(CSc1ccc([N+](=O)[O-])cn1)Nc1cc(C(F)(F)F)ccc1N1CCOCC1	1%	i	19%	-10	?
C#CCOc1ccc(C2C3=C(CC(C)(C)CC3=O)N(CC(=O)O)C3=C2C(=O)CC(C)(C)C3)cc1OC	-1%	i	-5%	9	i
CCCCNC(=O)O[C@@H]1C[C@@H]2CCN3C(=O)CCC[C@H]([C@H]1CC)[C@H]23	10%	i	-12%	9	21µM*!
Cc1cc(C)n(-c2ccc(C(=O)Nc3ccc(C)c(S(=O)(=O)N(C)C)c3)cc2)n1	-7%	i	2%	-78*	?
COc1ccc(COC(=O)NC2CCN(S(=O)(=O)c3ccc(OC)cc3)CC2)cc1	5%	i	-1%	-2	7.3µM*
